Results: PubChem BioAssay (Tox21)
Where “and” joins values, the source holds several entries; their conditions need not be identical. Equal entries are not always repeated. Values without a mark were called inactive. Records with an inconclusive call do not appear. Where a call stands in place of a potency, no number is given. Calls of active or inactive are those of the source. The call rests on the fitted dose curve; in most records, active means well fitted curve in the direction sought with a large enough effect in the repeat runs; inconclusive means weak or mixed curves; inactive means no such curve, though single readings can be large; an effect the other way counts as inactive or inconclusive.

Experiment: qHTS assay for small molecule disruptors of the mitochondrial membrane potential (AID 720635); further: potency means the concentration at half of the fitted maximal effect
Conditions: HepG2 mitochondrial membrane potential, Mito-MPS dye ratio; series mostly up to 83.2 µM
Summary of the method: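 Mitochondrial membrane potential tracked with Mito-MPS dye, red aggregates (ex 540/em 590 nm) against green monomers (ex 490/em 535 nm). Compound treatment 1 hr at 37C, dye 30 min in HepG2.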

Structure (SMILES) | Potency
CCN(CC)c1ccc(N)cc1 | 49.9 µM (active)
Cc1c(-c2ccc(O)cc2)n(Cc2ccc(OCCN3CCCCCC3)cc2)c2ccc(O)cc12 | 10.6 µM (active)
CCCCCCC(C)OC(=O)COc1nc(F)c(Cl)c(N)c1Cl (stereo not given) | 61.1 µM (active)
c1cc2c3c(c1)ccc1cccc(c13)C2 | 62.4 µM (active)
O=C1C=CC(=O)N1c1ccccc1 | 48.6 µM (active)
CC1=C(/C=C/C(C)=C/C=C/C(C)=C\C=O)C(C)(C)CCC1 | 57.9 µM (active)
CC(=O)Nc1ccc(O)cc1 | inactive
Cc1cc(Nc2ccc(O)cc2)ccc1N | 6.82 µM (active)
Oc1ccc(-c2ccc(O)cc2)cc1 | 43.5 µM (active)
CN1[C@@H]2CC[C@@H]1CC(OC(=O)C(CO)c1ccccc1)C2 (stereo not given in full) | inactive
CC(=O)OC(OC(C)=O)c1ccc([N+](=O)[O-])o1 | 31.2 µM (active)
CNCC[C@H](Oc1cccc2ccccc12)c1cccs1 | 13.3 µM (active)
C=C(c1ccc(C(=O)O)cc1)c1cc2c(cc1C)C(C)(C)CCC2(C)C | 9.44 µM (active) and 21.7 µM (active)

Experiment: qHTS assay to test for compound auto fluorescence at 590 nm (red) in HepG2 cells (AID 720674)
Conditions: HepG2 autofluorescence, red 540/590 nm, 1 h; series mostly up to 91.3 µM
Summary of the method: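 We screened compounds on adherent HepG2 cells, incubating them for an hour at 37 C in 5% CO2 before reading emission at 590 nm under 540 nm excitation; values reflect equivalence to Rose Bengal sodium fluorescence.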

Structure (SMILES) | Potency | fluorescence, relative to Rose Bengal
CCN(CC)c1ccc(N)cc1 | inactive | –
CCN=C1C=CC(=C(c2ccc(N(CC)CC)cc2)c2ccc(N(CC)CC)cc2)c2ccccc21 | inactive | –
S=C(SSSSSSC(=S)N1CCCCC1)N1CCCCC1 | – | -0.0183% [at 18.6 µM]
Cc1cc2c(C(C)C)c(O)c(O)c(C=O)c2c(O)c1-c1c(C)cc2c(C(C)C)c(O)c(O)c(C=O)c2c1O | inactive | –
NC(=O)C(=O)N/N=C/c1ccc([N+](=O)[O-])o1 | inactive | –
Cc1c(-c2ccc(O)cc2)n(Cc2ccc(OCCN3CCCCCC3)cc2)c2ccc(O)cc12 | inactive | –
O=Nc1ccc(NO)cc1 | inactive | –
CCCCCCC(C)OC(=O)COc1nc(F)c(Cl)c(N)c1Cl (stereo not given) | inactive | –
c1cc2c3c(c1)ccc1cccc(c13)C2 | inactive | –
CN1[C@@H]2CC[C@H]1CC(OC(=O)C(CO)c1ccccc1)C2 (stereo not given in full) | inactive | –
O=C1C=CC(=O)N1c1ccccc1 | inactive | –
NCCCCCCNCCCCCCN | inactive | –
CC1=C(/C=C/C(C)=C/C=C/C(C)=C\C=O)C(C)(C)CCC1 | inactive | –
Cc1cccc(C)c1NC(=O)CN1CCN(CCCC(c2ccc(F)cc2)c2ccc(F)cc2)CC1 | – | -0.479% [at 18.6 µM]
C=CC(=O)OCCOCC(CC)(COCCOC(=O)C=C)COCCOC(=O)C=C | inactive | –
CC(=O)Nc1ccc(O)cc1 | inactive | –
C[C@]12CC[C@H]3C(=CCc4cc(O)ccc43)[C@@H]1CCC2=O | inactive | –
COc1cc(C(=O)NS(=O)(=O)c2ccccc2C)ccc1Cc1cn(C)c2ccc(NC(=O)OC3CCCC3)cc12 | inactive | –
Cc1c(C)n(Cc2ccccc2)c2ccc(C(=O)OCCN(C)C)cc12 | inactive | –

Structure (SMILES) | Potency | fluorescence, relative to Rose Bengal
CN(C)c1ccc(N=Nc2ccccc2C(=O)O)cc1 | inactive | –
Cc1cc(Nc2ccc(O)cc2)ccc1N | inactive | –
CC(NCCC(c1ccccc1)c1ccccc1)c1ccccc1 (stereo not given) | inactive | –
SCCCCCCCCS | inactive | –
CC(C)(C)c1cc(/C=C2\SC(=N)NC2=O)cc(C(C)(C)C)c1O | inactive | –
Oc1ccc(-c2ccc(O)cc2)cc1 | inactive | –
CC(CN(C)C)CN1c2ccccc2CCc2ccccc21 (stereo not given) | – | 0.485% [at 18.6 µM]
CN(C)CCCN1c2ccccc2CCc2ccccc21 | inactive | –
CN1[C@@H]2CC[C@@H]1CC(OC(=O)C(CO)c1ccccc1)C2 (stereo not given in full) | inactive | –
CC(=O)OC(OC(C)=O)c1ccc([N+](=O)[O-])o1 | inactive | –
CCN(CC)CCCN(c1ccccc1)C1Cc2ccccc2C1 | inactive | –
CNCC[C@H](Oc1cccc2ccccc12)c1cccs1 | inactive | –
CSc1ccc2c(c1)N(CCC1CCCCN1C)c1ccccc1S2 (stereo not given) | inactive | –
Clc1ccc(C(Cn2ccnc2)OCc2ccsc2Cl)c(Cl)c1 (stereo not given) | inactive | –
C=C(c1ccc(C(=O)O)cc1)c1cc2c(cc1C)C(C)(C)CCC2(C)C | inactive | –
CCCCOc1ccc(C(=O)CCN2CCCCC2)cc1 | – | 0.0479% [at 18.6 µM]
CN1CCN(C2Cc3ccccc3Sc3ccc(Cl)cc32)CC1 (stereo not given) | inactive | –
CCO[Si](CCCSSSSCCC[Si](OCC)(OCC)OCC)(OCC)OCC | inactive | –
